USP1 inh – Inhibitors of USP1/UAF1: Primary Screen; 390,000 tested, 0.23% active; recombinant USP1/UAF1, Ub-Rhodamine cleavage fluorescence; Ubiquitin carboxyl-terminal hydrolase 1 (Homo sapiens), O94782; Potency, µM (series often up to 57.1 µM), inactives show at the top dose activity change, negative = inhibition, actives largely listed as inhibitors; AID 743255, 2014; also: potency is read from the fitted curve at half-maximal effect; nearly all actives have a fitted effect of over 60% in size
Target sequence (O94782 whole entry, looked up): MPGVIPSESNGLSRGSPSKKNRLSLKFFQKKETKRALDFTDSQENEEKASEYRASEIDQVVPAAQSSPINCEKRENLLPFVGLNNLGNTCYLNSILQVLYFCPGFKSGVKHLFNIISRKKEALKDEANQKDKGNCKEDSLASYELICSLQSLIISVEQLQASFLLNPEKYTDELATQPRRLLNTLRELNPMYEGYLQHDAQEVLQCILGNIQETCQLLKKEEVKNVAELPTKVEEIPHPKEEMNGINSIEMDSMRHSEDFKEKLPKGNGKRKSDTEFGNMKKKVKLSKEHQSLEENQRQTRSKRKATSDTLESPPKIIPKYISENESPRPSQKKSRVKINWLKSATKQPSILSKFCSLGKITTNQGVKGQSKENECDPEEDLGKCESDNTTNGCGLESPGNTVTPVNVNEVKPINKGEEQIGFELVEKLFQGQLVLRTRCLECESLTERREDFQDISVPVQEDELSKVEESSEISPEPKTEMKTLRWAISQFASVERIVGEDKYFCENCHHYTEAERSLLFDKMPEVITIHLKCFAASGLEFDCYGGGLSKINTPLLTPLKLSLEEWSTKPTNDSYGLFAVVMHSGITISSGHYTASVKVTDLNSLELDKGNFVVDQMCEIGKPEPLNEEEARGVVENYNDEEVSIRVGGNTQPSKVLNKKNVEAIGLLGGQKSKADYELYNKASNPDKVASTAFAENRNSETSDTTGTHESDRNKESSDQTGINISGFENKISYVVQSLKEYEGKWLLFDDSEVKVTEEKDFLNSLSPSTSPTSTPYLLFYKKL
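1 nM enzyme complex + cpd, 15 min RT; start with Ub-Rho 150nM final; kinetic fluorescence ex 480/em 540, 6 reads q60 s. Buffer 50mM HEPES pH 7.8, 0.5mM EDTA, 0.1 mg/ml BSA, 1mM TCEP, 0.01% Tween-20.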
GALK inh – qHTS Assay for Inhibitors of Human Galactokinase (GALK); 270,000 tested, 0.007% active; Potency, µM (titrated, usually from 57.5 µM), without a hit: top-dose activity change, negative = inhibition, usual class: inhibitors; P51570; Purified GALK, Kinase-Glo residual ATP luminescence; AID 1868, 2009; also: potency is read from the fitted curve at half-maximal effect
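The enzyme phosphorylates galactose (100 uM) using ATP (35 uM); inhibition is detected as higher residual ATP, quantified by bioluminescence after 1 h reaction at room temperature, pH 8.0.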
FBPA coupling cs – qHTS Assay for Inhibitors of Fructose-1,6-bisphosphate Aldolase from Giardia Lamblia: Coupling assay counterscreen | AID 2472, 2010 | coupling enzyme system counterscreen, AmpLite Red fluorescence | activity change, negative = inhibition, % at 58.2 µM, hits read low | 290,000 tested, 0.67% active; in the data active = activity change below about -30%
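Activity here indicates interference with the coupling reaction, not aldolase inhibition. Compounds at 57.5 uM final met coupling enzymes for 10 min at RT; substrate and AmpLite Red detection followed, with a 525/598 nm fluorescence read after 20 min.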
PLK1 PBD block – qHTS for Inhibitors of PLK1-PDB (polo-like kinase 1 - polo-box domain): Primary Screen; Serine/threonine-protein kinase PLK1 (Homo sapiens), P53350; Plk1 PBD binding of FITC phosphopeptide, fluorescence polarization; 360,000 tested, 2.8% active; Potency, µM, for inactives: max response, negative = inhibition, actives largely listed as inhibitors; also: potency is read from the fitted curve at half-maximal effect; series mostly up to about 57 µM; nearly all actives have a fitted effect of over 65% in size
USP2a block – qHTS Assay for Inhibitors of Ubiquitin-specific Protease USP2a Using CHOP2 as the Reporter | Potency, µM (top dose mostly 38.3 µM), inactives show at the highest dose activity change, negative = inhibition, hits mostly inhibitors | Ubiquitin carboxyl-terminal hydrolase 2 (Homo sapiens), O75604 | 330,000 tested, 0.01% active | AID 463254, 2010 | USP2 core, Ub-CHOP2 coupled fluorogenic reporter, 485/531;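 also: potency is read from the fitted curve at half-maximal effect; plate controls were DMSO wells for no effect and full inhibition by NEM control for full effect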
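Cell-free coupled assay: 10nM USP2 core preincubated 30min RT with compound in Tris-HCl pH 8.0/CaCl2/CHAPS buffer, then 25nM Ub-CHOP2 and 25nM reporter substrate; fluorescence (Ex 485/Em 531) read after 60min RT, normalized to NEM inhibition, concentration-response curves fitted.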
VDR inh – Inhibitors of the vitamin D receptor (VDR): qHTS; VDR-SRC2-3 peptide fluorescence polarization, 2 h; Potency, µM, inactives show max response, negative = inhibition, usual class: inhibitors; 400,000 tested, 0.93% active; AID 504847, 2011; also: potency is read from the fitted curve at half-maximal effect
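Fluorescence polarization assay of small-molecule disruption of VDR binding to coregulator peptide SRC2-3. Compounds and controls pin-transferred, then read after 2 h incubation at ambient room temperature.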
Starred values were filed as active, the others as inactive; ? = inconclusive; . = not tested or not shown; ! = repeats disagree. Shown are actives, neighbours in structure and some others; about 3.2% of the full set was active somewhere. Unless noted, calls follow the shape of the dose curve; as a rule, active = well fitted curve in the direction sought with a large enough effect; inconclusive = small, poorly fitted or top-dose-only effect, or another doubt; inactive = no such curve, though single readings can be large; an effect the other way counts as inactive or inconclusive. Unless noted, % is scaled to controls: 0 for no effect and ±100 for the full control effect.

SMILES	USP1 inh	GALK inh	FBPA coupling cs	PLK1 PBD block	USP2a block	VDR inh
CCOC(=O)C1CCN(Cc2ccccc2C(F)(F)F)CC1	-5.3%	11.9%	1.5	0.9%	0.4%	21.4%
COc1cc(OC)c(NC(=O)CCNC(=O)Cn2cnc3ccccc3c2=O)cc1Cl	2.5%	0.2%	1.2	13.4µM*	-0.3%	-23.0%
Cc1nnc(SC(C)C(=O)NC2CCCCC2)[nH]c1=O (centres undefined)	-3.8%	.	.	26.7µM*	.	-14.5%
CCC(=O)Nc1ccc(C=C(C(C)=O)C(C)=O)cc1	-10.2%	-1.6%	-1.5	-12.8%	-0.8%	79.4µM*
CC(=O)N1c2ccccc2C2(O)N=C(C)SC12 (centres undefined)	-22.7%	0.4%	-9.2	5.32µM*	-1.7%	?
Cc1ccc(NC(=O)C(C)OC(=O)Cc2c[nH]c3ccccc23)cc1 (centres undefined)	-13.4%	.	.	2.6%	-1.9%	4.1%
c1ccc(CCc2cn(C[C@H]3CC[C@@H]([C@@H]4CC[C@H](Cn5cc(CCc6ccccc6)nn5)O4)O3)nn2)cc1	14.3%	.	4.0	26.7µM*	1.0%	?
CCCN(CC(=O)Nc1ccccc1OC)C(=O)C1CCCC1	-14.1%	.	.	3.7%	1.9%	7.6%
Cc1cccc(NNC(=S)Nc2ccccc2)c1	-25.5%	.	.	?	.	.
CC(=O)Nc1ccc(OCCOc2ccc(/C=C3\C(=N)N4N=C(C(C)C)SC4=NC3=O)cc2)cc1	-15.4%	.	7.9	?	2.2%	-14.5%
CCc1cc(=O)oc2cc(OCC(=O)N3CCC(C(=O)O)CC3)ccc12	-11.4%	.	-73.1*	-3.7%	-1.0%	-9.8%
COc1ccc(Cc2nn3c(-c4ccccc4Br)nnc3s2)cc1	-20.2%	-2.0%	-4.0	-2.6%	-4.3%	-4.0%
COc1cccc(C2C(C(C)=O)=C(O)C(=O)N2Cc2ccco2)c1 (centres undefined)	-19.3%	-2.3%	-3.6	23.8µM*	-0.5%	3.4%
CN(C(=O)c1ccc(OC2CCN(CCc3ccccc3)CC2)cc1)C1CCOC1 (centres undefined)	-26.3%	-3.1%	-0.8	-3.7%	2.3%	-9.8%
O=C(O)CCNC(=O)c1cncc(Br)c1	-4.1%	0.5%	5.1	?	1.4%	-23.9%
Cc1cc2nnc(SC(C)C#N)n2c2ccccc12 (centres undefined)	-4.1%	-4.1%	0.2	21.2µM*	-2.3%	-23.3%
Cn1c(-c2ccc(C=O)s2)nc2c3ccccc3c3ccccc3c21	-3.6%	1.2%	0.9	26.7µM*	3.8%	1.1%
COc1ccc(C(C[N+](=O)[O-])c2c(C)[nH]n(-c3ccccc3)c2=O)cc1 (centres undefined)	?	-1.3%	-39.1*	23.8µM*	1.0%	?
Cn1ncc(C#N)c1NC(=O)C1CC(c2ccccc2Cl)=NO1 (centres undefined)	-11.5%	1.1%	-3.6	29.9µM*	7.2%	-22.1%
CCCc1cc(=O)oc2cc(OCC(=O)N3CCC(C(N)=O)CC3)ccc12	-22.5%	.	-1.8	-0.6%	0.0%	-3.5%
Cc1ccc(C)c(N2CCN(c3ncnc4c3cnn4-c3ccccc3)CC2)c1	-0.5%	0.7%	2.0	26.7µM*	9.4%	?
O=C(O)c1ccccc1-c1nc(-c2ccccc2)c(-c2ccccc2)[nH]1	-22.2%	5.3%	10.6	-5.1%	0.5%	-12.6%
S=C(NCCCN1CCOCC1)Nc1ccc(-c2nc3ccccc3[nH]2)cc1	-16.6%	-0.3%	-0.4	23.8µM*	-0.3%	-15.3%
O=C(CN1CCOCC1)Nc1ccc2c(c1)CCC2	-20.2%	0.2%	0.6	26.7µM*	15.5%	?
CCC(NC(C)C)C(O)c1ccc(O)c2[nH]c(=O)ccc12 (centres undefined)	-20.6%	.	-3.0	-3.3%	-0.4%	-28.0%
SMILES	USP1 inh	GALK inh	FBPA coupling cs	PLK1 PBD block	USP2a block	VDR inh
CCOCCCN(C)C1CCN(C(=O)c2oc3ccccc3c2NC(=O)Cc2ccc([N+](=O)[O-])cc2)CC1	-8.7%	3.2%	.	-0.7%	1.7%	-3.7%
O=C(CC(Nc1ccccc1Cl)C(=O)O)c1ccccc1 (centres undefined)	-12.9%	-3.0%	4.4	-24.6%	1.0%	25.1µM*
COc1ccccc1Nc1nc(C)cs1	-5.3%	-1.5%	-0.4	16.8µM*!	1.0%	-13.3%
O=C(c1cccc(F)c1)N1CCC[C@@]2(CCN(c3ccccc3)C2)C1	.	.	-3.6	.	.	44.7µM*
COc1cccc(NC(=O)CN(C)CC(=O)Nc2cccc(C(F)(F)F)c2)c1	?	9.7%	1.7	-7.0%	1.8%	-16.8%
COc1ccccc1NS(=O)(=O)c1cc(NC(=O)Nc2ccccc2)ccc1N1CCCCC1	-12.4%	0.1%	-1.3	?	0.3%	-6.3%
CC1CCCN(C(=O)CCS(=O)(=O)c2ccc3c(c2)n(C)c(=O)c(=O)n3C)C1 (centres undefined)	-5.2%	.	1.4	-13.4%	-1.2%	-11.8%
O=C(c1cccc(F)c1)N1CCC[C@@]2(CCN(c3cccc(-c4ccccc4)c3)C2)C1	.	.	-2.1	.	.	44.7µM*
Cn1ccnc1SCC(=O)Nc1ccc2c(c1)OCO2	-1.9%	1.0%	1.2	-13.3%	0.2%	-7.1%
O=C(NNc1ccccc1[N+](=O)[O-])Nc1ccc(Cl)c(Cl)c1	-24.3%	-0.5%	0.5	-0.2%	-0.5%	-9.6%
COc1ccc(/C=N/S(=O)(=O)c2ccc(C)cc2)cc1	-23.1%	-0.2%	2.0	-3.5%	3.0%	-1.1%
Cn1c(SCC(=O)NCc2cccs2)nnc1-c1ccco1	-6.8%	-0.1%	0.2	2.2%	-0.5%	-2.4%
O=C(Nc1ccccc1C(=O)O)c1ccc2ccccc2n1	-13.1%	-2.3%	-39.6*	?	0.4%	-15.1%
Cc1[nH]n(-c2ccccc2)c(=O)c1N=Nc1c(O)cc(S(=O)(=O)N(C)C)c2ccccc12	-26.2%	.	.	29.9µM*	1.6%	12.6%
CC1CN(C(=O)COC(=O)c2ccc(NC(=O)CC#N)cc2)CC(C)O1 (centres undefined)	-7.3%	-1.4%	-1.7	-3.9%	2.2%	1.0%
COc1ccccc1NC(=O)C(C/C=C(/C)Cl)C(C)=O (centres undefined)	-5.0%	0.6%	3.3	29.9µM*	2.5%	14.5%
